{"source": "the supplement of paper PMC8975748", "note": "Structures can show the parent of a compound that is named as a salt."}
{"test_system": "Saccharomyces cerevisiae BY4741 SeMeCo community", "assay": "z-score of subpopulation abundance vs DMSO median, subpopulation auxotrophic for LUM; higher = larger share of this subpopulation than in DMSO controls", "settings": "10 µM; 24 h; SM minimal medium; subpopulation (auxotrophy): LUM", "procedure": "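Fluorescent four-plasmid SeMeCo (self-establishing metabolically cooperating S. cerevisiae BY4741 community; plasmids pH-mRuby2, pL-mWasabi, pU-eCFP, pM-TagRFP657) was grown 24 h in minimal SM medium with each Selleck FDA-approved drug at 10 µM in 384-well plates. Cells were fixed and imaged by high-content confocal microscopy. For each auxotrophic subpopulation (and the prototroph), a z-score gives the deviation from the DMSO vehicle-control population median.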"}
{"compound": "NC(=NCCCCCCN=C(N)N=C(N)Nc1ccc(Cl)cc1)N=C(N)Nc1ccc(Cl)cc1", "note": "[Chlorhexidine?2HCl]", "z-score of subpopulation abundance": 2.03}
{"compound": "NC(=N\\CCCCCC/N=C(N)/N=C(\\N)Nc1ccc(Cl)cc1)/N=C(\\N)Nc1ccc(Cl)cc1", "note": "[Chlorhexidine diacetate]", "z-score of subpopulation abundance": 1.19}
{"compound": "Cc1nnc(SCC2=C(C(=O)O)N3C(=O)[C@@H](NC(=O)Cn4cc(Cl)c(=O)c(Cl)c4)[C@H]3SC2)s1", "note": "[Cefazedone]", "z-score of subpopulation abundance": -1.02}
{"compound": "c1cnc(N2CCN(Cc3ccc4c(c3)OCO4)CC2)nc1", "note": "[Piribedil]", "z-score of subpopulation abundance": 0.73}
{"compound": "CCN(CC)CC#CCOC(=O)C(O)(c1ccccc1)C1CCCCC1", "note": "(stereo not given) [Oxybutynin]", "z-score of subpopulation abundance": -0.32}
{"compound": "CO/N=C(\\C(=O)N[C@@H]1C(=O)N2C(C(=O)OCOC(=O)C(C)(C)C)=C(/C=C\\c3scnc3C)CS[C@H]12)c1csc(N)n1", "note": "[Cefditoren Pivoxil]", "z-score of subpopulation abundance": 1.12}
{"compound": "CC(=O)NC[C@H]1CN(c2ccc(N3CCOCC3)c(F)c2)C(=O)O1", "note": "[Linezolid]", "z-score of subpopulation abundance": -0.15}
{"compound": "CC[C@H](Nc1ncnc2[nH]cnc12)c1nc2cccc(F)c2c(=O)n1-c1ccccc1", "note": "[Idelalisib (CAL-101, GS-1101)]", "z-score of subpopulation abundance": 0.11}
{"compound": "CCc1cccc2c3c([nH]c12)C(CC)(CC(=O)O)OCC3", "note": "(stereo not given) [Etodolac]", "z-score of subpopulation abundance": -0.9}
{"compound": "O=C(O)c1cc(-c2ccc(F)cc2F)ccc1O", "note": "[Diflunisal]", "z-score of subpopulation abundance": -1.08}
{"compound": "O=C1CCc2ccc(OCCCCN3CCN(c4cccc(Cl)c4Cl)CC3)cc2N1", "note": "[Aripiprazole]", "z-score of subpopulation abundance": 1.32}
{"compound": "CCCN1CCCC[C@H]1C(=O)Nc1c(C)cccc1C", "note": "[Ropivacaine]", "z-score of subpopulation abundance": -0.83}
{"compound": "C#C[C@]1(O)CC[C@H]2[C@@H]3CCc4cc(O)ccc4[C@H]3CC[C@@]21C", "note": "[Ethinyl Estradiol]", "z-score of subpopulation abundance": -1.48}
{"compound": "O=C(O)Cc1ccccc1Nc1c(Cl)cccc1Cl", "note": "[Diclofenac acid]", "z-score of subpopulation abundance": -0.28}
{"compound": "O=C(O)c1cn(-c2ccc(F)cc2)c2cc(N3CCNCC3)c(F)cc2c1=O", "note": "[Sarafloxacin HCl]", "z-score of subpopulation abundance": 0.54}
{"compound": "CN1CCC[C@@H]1Cc1c[nH]c2ccc(CCS(=O)(=O)c3ccccc3)cc12", "note": "[Eletriptan HBr]", "z-score of subpopulation abundance": -1.48}
{"compound": "CO/N=C(\\C(=O)N[C@@H]1C(=O)N2C(C(=O)O)=CCS[C@H]12)c1csc(N)n1", "note": "[Ceftizoxime sodium]", "z-score of subpopulation abundance": -1.27}
{"compound": "O=C(O)c1cc(=O)c2c(OCC(O)COc3cccc4oc(C(=O)O)cc(=O)c34)cccc2o1", "note": "[Disodium Cromoglycate]", "z-score of subpopulation abundance": -0.55}
{"compound": "C#C[C@]1(OC(C)=O)CC[C@H]2[C@@H]3CCC4=C[C@@H](OC(C)=O)CC[C@@H]4[C@H]3CC[C@@]21C", "note": "[Ethynodiol diacetate]", "z-score of subpopulation abundance": -0.12}
{"compound": "CC1(C)S[C@@H]2[C@H](NC(=O)Cc3ccccc3)C(=O)N2[C@H]1C(=O)O", "note": "[Benzathine penicilline]", "z-score of subpopulation abundance": -0.44}
{"compound": "Nc1ccc(S(=O)(=O)Nc2ccnn2-c2ccccc2)cc1", "note": "[Sulfaphenazole]", "z-score of subpopulation abundance": -0.28}
{"compound": "Nc1nc(O)c2ncn(CCC(CO)CO)c2n1", "note": "[Penciclovir]", "z-score of subpopulation abundance": -0.73}
{"compound": "CC1CCc2cc(F)cc3c(=O)c(C(=O)O)cn1c23", "note": "(stereo not given) [Flumequine]", "z-score of subpopulation abundance": -0.22}
{"compound": "COc1ccnc(C[S+]([O-])c2nc3cc(-n4cccc4)ccc3[nH]2)c1C", "note": "(stereo not given) [Ilaprazole sodium]", "z-score of subpopulation abundance": 0.43}
{"compound": "CN[C@H]1CC[C@@H](c2ccc(Cl)c(Cl)c2)c2ccccc21", "note": "[Sertraline HCl]", "z-score of subpopulation abundance": -1.09}
{"compound": "CN(C)[C@@H](CCOc1cccc2ccccc12)c1ccccc1", "note": "[Dapoxetine HCl]", "z-score of subpopulation abundance": 0.92}
{"compound": "CCCCCOc1ccc(-c2cc(-c3ccc(C(=O)N[C@H]4C[C@@H](O)[C@@H](O)NC(=O)[C@@H]5[C@@H](O)[C@@H](C)CN5C(=O)[C@H]([C@H](O)CC(N)=O)NC(=O)[C@H]([C@H](O)[C@@H](O)c5ccc(O)c(OS(=O)(=O)O)c5)NC(=O)[C@@H]5C[C@@H](O)CN5C(=O)[C@H]([C@@H](C)O)NC4=O)cc3)no2)cc1", "note": "[Micafungin Sodium]", "z-score of subpopulation abundance": 4.1}
{"compound": "Cc1ccccc1OCC(O)CO", "note": "(stereo not given) [Mephenesin]", "z-score of subpopulation abundance": -0.39}
{"compound": "O=c1[nH]cnc2c1ncn2[C@@H]1O[C@H](CO)[C@@H](O)[C@H]1O", "note": "[Isoprinosine]", "z-score of subpopulation abundance": -0.5}
{"compound": "N[C@@H](C(=O)N[C@@H]1C(=O)N2C(C(=O)O)=C(Cl)CS[C@H]12)c1ccccc1", "note": "[Cefaclor]", "z-score of subpopulation abundance": 0.65}
{"compound": "CN(C)CCCN1c2ccccc2CCc2ccc(Cl)cc21", "note": "[Clomipramine HCl]", "z-score of subpopulation abundance": 1.56}
{"compound": "N#Cc1ccc2[nH]cc(CCCCN3CCN(c4ccc5oc(C(N)=O)cc5c4)CC3)c2c1", "note": "[Vilazodone]", "z-score of subpopulation abundance": 0.72}
{"compound": "CN(CCOc1ccc(NS(C)(=O)=O)cc1)CCc1ccc(NS(C)(=O)=O)cc1", "note": "[Dofetilide]", "z-score of subpopulation abundance": -0.27}
{"compound": "C[N+](C)(C)CCO.[Cl-]", "note": "[Choline Chloride]", "z-score of subpopulation abundance": 0.75}
{"compound": "Nc1c(CC(=O)O)cccc1C(=O)c1ccccc1", "note": "[Amfenac Sodium Monohydrate]", "z-score of subpopulation abundance": -0.56}
{"compound": "NCCc1ccc(O)c(O)c1", "note": "[Dopamine HCl]", "z-score of subpopulation abundance": -0.34}
{"compound": "COc1ccc2cc(CCC(C)=O)ccc2c1", "note": "[Nabumetone]", "z-score of subpopulation abundance": -0.43}
{"compound": "Cc1ccc(Nc2c(F)cccc2Cl)c(CC(=O)O)c1", "note": "[Lumiracoxib]", "z-score of subpopulation abundance": -0.56}
{"compound": "COc1ccc2cc(C(=O)O)ccc2c1", "note": "[6-Methoxy-2-naphthoic acid]", "z-score of subpopulation abundance": -0.89}
{"compound": "CO/N=C(/C(=O)N[C@@H]1C(=O)N2C(C(=O)OCOC(=O)C(C)(C)C)=C(C)CS[C@H]12)c1csc(N)n1", "note": "[Cefetamet pivoxil hydrochloride]", "z-score of subpopulation abundance": 1.09}
